Experimental data published in ChEMBL document CHEMBL3988442, “University of Dundee, Small-Polar-MMV Screening Library” (2021).
Among all 48,000 compounds or so, about 13,000 (27%) showed an effect of 50% or more. This is one part of the list.

Each molecule was assayed on Wolbachia pipientis (assay: Anti-Wolbachia Cell-Based Screen). Details: 5 µM.
Format: functional
Design: scale not given: in the data most compounds retested in dose-response had high values

| Structure (SMILES) | Percent Effect [%] |
| --- | --- |
| Cc1n[nH]c(C2CN(Cc3ncc(C(C)C)o3)CCO2)n1 (stereo not given) | 3.962 |
| Cc1cc(Cn2cncc(Br)c2=O)on1 | 0.4664 |
| CNC(=O)C(CC(C)C)NC(=O)c1cccc(-c2nc(C)cs2)c1 (stereo not given) | 8.267 |
| Cc1nc2c(c(N(C)C)n1)CCN(C(=O)CN1CCC(O)CC1)C2 | -29.43 |
| CN(CC(=O)N1CC(Oc2ccccc2Cl)C1)Cc1ccncc1 | -2.119 |
| COCC1CC2(CCN(Cc3ccc(C)o3)CC2)CN1C(C)C.O=C(O)C(F)(F)F.O=C(O)C(F)(F)F (stereo not given) | 100.3 |
| Cc1[nH]ncc1C(=O)N1CCN(CC(O)C(C)(C)C)CC1 (stereo not given) | 6.282 |
| O=C(c1cccnc1-n1cncn1)N1CCN(CC2CC2)CC1 | -14.6 |
| COCC(=O)Nc1nccn1Cc1ccc(Br)cc1 | 8.757 |
| COCC(=O)N1CC[C@@H](N2CCOCC2)[C@@H]1Cc1ccccc1 | -5.655 |
| CN1CCN(C(=O)N2CCC3(CCCN(C4CCOCC4)C3=O)C2)CC1 (stereo not given) | 106.4 |
| COc1ccc2c(c1)CCCN2C(=O)NCCc1cnn(C)c1 | -4.065 |
| CCOC(=O)CCC(=O)N1CCC(Oc2ncccc2Cl)CC1 | 1.106 |
| Cc1ccc(C(C)(O)CNC(=O)c2sccc2OC(F)F)o1 (stereo not given) | -15.69 |
| COc1c(CNC2CCOc3ccccc32)c(C)nn1C (stereo not given) | -8.703 |
| COc1cccc2c1OCC(CNC(=O)CNC(N)=O)C2 (stereo not given) | -0.3476 |
| Cc1cc(C)n(CCNC(=O)c2ncc[nH]2)c(=O)n1 | -0.5408 |
| Cc1nnc(CN(C)CC2(O)CCCN(CCC3CCCCC3)C2=O)o1 (stereo not given) | -32.48 |
| Cc1cc(NC(=O)CN2CCn3c(nnc3C(C)C)C2)on1 | -16.14 |
| CC(C)n1cnnc1CN(C)C1CCCNC1 (stereo not given) | -12.15 |
| CN1CCC2(COCCN(Cc3cccc(C#N)c3)C2)C1.O=C(O)C(F)(F)F.O=C(O)C(F)(F)F (stereo not given) | -6.492 |
| CNc1nc(N2CCN(C)C(CCO)C2)nc2c1CCC2 (stereo not given) | -12.86 |
| CN1CCN2CCN(Cc3cnc(NCc4ccccc4)nc3)CC2C1 (stereo not given) | 2.574 |
| COCCN(c1cc(C)nc2nc(C(F)(F)F)nn12)C1CCCC1 | -0.8248 |
| O=C(CN1C(=O)c2ccccc2CS1(=O)=O)c1ccc(Cl)cc1 | -11.99 |

| Structure (SMILES) | Percent Effect [%] |
| --- | --- |
| CN(C)CCCn1ccnc1C1CCN(C(=O)Cc2cccnc2)CC1 | -18.68 |
| Cc1nc(CN2C[C@@H]3CN(C(=O)c4ccoc4C)C[C@@H]3C2=O)cs1 | -24.28 |
| Cc1ccc(C(C)(C)CNC(=O)NC(C)Cn2cncn2)cc1 (stereo not given) | 14.21 |
| FC(F)(F)C1CN(c2nc(-c3ccccc3)no2)CCO1 (stereo not given) | 1.85 |
| O=C(NCc1nc[nH]n1)c1cc(COc2cccc(C(F)(F)F)c2)[nH]n1 | 0.1207 |
| COCCc1noc(CN(C)c2nc(C)cc(C)n2)n1 | 101 |
| CS(=O)(=O)NC[C@]12COC[C@H]1CN(C(=O)N1CCCC1)C2 | 88.05 |
| COCCCNC(=O)NCc1ccc(C)cc1 | 9.073 |
| CCn1c(CN2CCCC2)nnc1C1CCN(Cc2ccccn2)CC1 | -10.72 |
| O=C1COC[C@H]([C@H](O)c2ccc(NC(=O)c3ccco3)cc2)N1 | -8.877 |
| CCOC(=O)C1CCN(C(=O)Cc2c(C)nc(C)[nH]c2=O)CC1 | 4.435 |
| CN1CC(C(=O)NC(C)(C)CNC(=O)OC(C)(C)C)CC1=O (stereo not given) | -3.275 |
| CC(C)(C)OCC1CN(CC2CC2)S(=O)(=O)c2cnccc2O1 (stereo not given) | 96.42 |
| CC(=O)NCc1nnc2n1CCN(c1ncnc3c1CCC3)CC2 | -4.362 |
| COc1ccc(-n2ncc(C(C)NCc3cnc(SC)nc3)c2C)cc1 (stereo not given) | 30.41 |
| Cc1nn(CN(CC2CCOC2)C2CC2)c(=O)c2ccccc12 (stereo not given) | -4.031 |
| CCc1noc(C)c1C(=O)N1CCCN(Cc2csc(C)n2)CC1 | 18.09 |
| CCOC(=O)[C@@H]1CN2CCNC[C@@H]2[C@H]1c1ccccc1 | 110.8 |
| CN1[C@@H](C(=O)NCC2CC2)C[C@@H]2CN(Cc3ccoc3)C[C@@H]21 | 87.47 |
| CS(=O)(=O)N[C@H]1COC[C@@H]2CN(Cc3ccco3)C[C@@H]21 | 102.8 |
| Cc1nc(C(C)C)sc1C(=O)N(C)Cc1nc(-c2ccccn2)no1 | -7.076 |
| O=C(C1CC(F)(F)C1)N1C[C@@H]2CN(CC3CCCC3)CCO[C@@H]2C1.O=C(O)C(F)(F)F | 97.34 |
| COc1cccc2c1OCC(C(=O)N(Cc1ccncc1)CC(C)C)C2 (stereo not given) | -1.678 |
| NC(=O)Nc1cc(Br)cnc1OCC(F)(F)F | 3.483 |
| CN(CCC(O)c1ccccc1)c1cc(C2CC2)ncn1 (stereo not given) | 7.591 |

| Structure (SMILES) | Percent Effect [%] |
| --- | --- |
| CSCCC(=O)N1CC[C@@H](N2CCN(c3ccccc3F)CC2)[C@H](O)C1 | -0.8189 |
| CC1CCN(S(=O)(=O)c2cccn(CC(=O)N3CCOCC3)c2=O)CC1 | 5.887 |
| CCc1cnc(CN(C(C)=O)C2CCN(CCc3cnn(C)c3)C2)o1 (stereo not given) | 11.37 |
| CN(Cc1ccccc1F)C(=O)c1cc(Cl)c[nH]1 | 92.86 |
| CNC(C(=O)OC)c1cc(F)ccc1F.Cl (stereo not given) | 100.3 |
| O=C(NCc1cc(=O)n2c(n1)CN(CC1CCOC1)CCC2)C1CC1.O=C(O)C(F)(F)F (stereo not given) | -7.493 |
| COCCC1COC2(CCN(C(C)=O)CC2)C1 (stereo not given) | -6.336 |
| CN(C(=O)COc1ccc(F)cc1)[C@@H]1CS(=O)(=O)C[C@H]1O | 1.163 |
| CC(C)(C)OC(=O)NCCNC(=O)c1cnc(-c2ccccc2)nc1 | -9.911 |
| CCc1ccc(CCC(=O)N2CCOCC2c2ncon2)cc1 (stereo not given) | 5.794 |
| NCc1cn(CC2CCCN(C(=O)NCc3ccc(Cl)cc3)C2)nn1 (stereo not given) | -34.24 |
| CCOc1nnc(CN2CCC(c3nc4ccccc4[nH]3)CC2)s1 | -10.51 |
| O=C(Cc1cccc(F)c1F)NS(=O)(=O)c1cncc(Cl)c1 | -8.127 |
| Cc1cnc(CN2CCCC(c3cc(C(N)=O)[nH]n3)C2)cn1 (stereo not given) | 0.6166 |
| O=C(N[C@H]1CCCC[C@@H]1O)c1ccc(-c2nc3ccccc3[nH]2)cc1 | 104 |
| CN(Cc1nnc2n1CCC2)S(=O)(=O)c1ccc(Br)cc1Cl | 10.86 |
| O=C(CC1CCN(c2ncnc3ccccc23)CC1)N1CCCC1 | -18.62 |
| CCc1[nH]c2c(CNC(=O)C3CCN(C)C3)cc(C)cc2c1C (stereo not given) | -4.959 |
| COc1ncccc1-c1nc(-c2ccccn2)nn1C1CCN(C)CC1 | -6.109 |
| Cc1cc(NC(=O)CCN2CCCC2Cn2cncn2)no1 (stereo not given) | 7.653 |
| O=S(=O)(Cc1cc(-c2ccccc2)no1)CC1CCCO1 (stereo not given) | 117.5 |
| CN1CC[C@H](c2nnc(-c3cncn3C)o2)C1 | -6.33 |
| COC[C@@H]1CCC[C@@]12CN(C(=O)N1CCCC1)CCO2 | 87.5 |
| O=C(Nc1cncc(Br)c1O)c1ccon1 | -9.076 |
| Cc1ccc(CN2CCC3(CCC(=O)N3CC(=O)N(C)C)CC2)s1.O=C(O)C(F)(F)F | 113.5 |

| Structure (SMILES) | Percent Effect [%] |
| --- | --- |
| NC(=O)C1CCCN1CCCc1ccc(Cl)cc1 (stereo not given) | -0.6682 |
| O=C(O)C(F)(F)F.O=C1CC[C@H]2[C@H](CCN2S(=O)(=O)C2CC2)N1CCN1CCCC1 | 79.45 |
| Cc1nnc2n1CC(CNc1ncnc3ccccc13)CC2 (stereo not given) | -0.4612 |
| c1cnn(CCN2CCOC(Cn3cncn3)C2)c1 (stereo not given) | -9.191 |
| CC(C(=O)O)N1CC2(CCC1=O)CCN(CCSc1ccccc1)CC2 (stereo not given) | -16.96 |
| CC(C)Cn1ncc2cc(C(=O)N(C)CCc3ccccc3)cnc21 | 7.152 |
| Cc1noc(C)c1CN1CCC2(CC1)CC(Oc1cccnc1)CO2.O=C(O)C(F)(F)F (stereo not given) | 0.1924 |
| COc1cccc(OCC(=O)Nc2cc(C)cnc2OC)c1 | -3.039 |
| CN1CCN(C[C@H]2CC[C@@H](Cc3ccc(CN4CCCC4)cc3)O2)CC1 | -1.169 |
| CC(C)OCCCNC(=O)CN(c1ccc(F)c(F)c1)S(C)(=O)=O | 109.3 |
| Cc1nc(C)n(CC2CCCN2CCCc2nc3ccccc3o2)n1 (stereo not given) | 115.5 |
| CN1CCS(=O)(=O)[C@@H]2CCN(C(=O)c3ccccc3)CC[C@@H]21.O=C(O)C(F)(F)F | -7.841 |
| Cc1ccc(NS(=O)(=O)c2cccc(C#N)c2)c(CN(C)C)c1 | 5.777 |
| COC(=O)c1cccc(C(=O)N2CCN(c3cccc(C)c3C)CC2)n1 | -16.02 |
| Cc1nc(C)n(C2CCCN(C(=O)c3csnn3)C2)n1 (stereo not given) | -2.311 |
| Cc1cccc(CN2CCN(c3ncnc4[nH]ccc34)CC2CCO)n1 (stereo not given) | 6.168 |
| CS(=O)(=O)NC[C@]12COC[C@H]1CN(C(=O)CC1CCCC1)C2 | 102.4 |
| CC(=O)N1CC(=O)N(c2ccsc2)CC12CCN(Cc1ccoc1)C2 (stereo not given) | 104.4 |
| Cc1ccccc1C(=O)N1CC[C@H](O)[C@@H](N2CCOCC2)CC1 | 126.5 |
| Cc1ccc(-c2cc(C(=O)NCC3CCOC3)n[nH]2)s1 (stereo not given) | -13.79 |
| O=S(=O)(Nc1cnc(N2CCCC2)nc1)c1ccc(F)cc1F | 5.953 |
| COc1ccc(F)cc1C(C(=O)O)N1CCCN(C2CCCC2)CC1 (stereo not given) | 11.4 |
| CCN(Cc1noc(C2CC2)n1)C(=O)c1onc2ccccc12 | 98.35 |
| CN(C)[C@H]1CCCCN(Cc2cnc(NCc3ccccc3)nc2)C1 | -3.217 |
| Cc1noc(C)c1CN1CCN(Cc2nccn2C)CC1 | -9.314 |
